Among the data in PubChem BioAssay (NCI) are growth values, retold here.

Some test systems named below: NCI-H23 lung; NCI-H226 lung; NCI-H322M lung; HOP-62 NSCLC; NCI-H460 lung; HOP-92 NSCLC; NCI-H522 lung; A549/ATCC NSCLC; 786-0 renal; COLO 205 colon.
What all share (experiment): NCI-60 one-dose screen, 48 h (100 = growth as untreated, 0 = no growth, -100 = all killed)
Holding throughout (conditions): 10 µM

The panel holds about 83,000 compounds, 20% with a hit somewhere; the sample as a whole holds those more often.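 Activity criterion: percent growth below 10, measured after cells in 96-well plates were exposed to a single compound concentration for 48 hours.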 Values without a mark were called inactive. Calls of active or inactive are those of the source.

`CCOC(=O)C(CCC1=NC(C)(C)CC(C)O1)C(=O)OCC` (stereo not given): the growth is 77.7% in the test with NCI-H23 lung; 95.1% in the test with NCI-H226 lung; 137% in the test with NCI-H322M lung; 93.8% in the test with HOP-62 NSCLC; 51.5% in the test on NCI-H460 lung; 95.3% in the test on HOP-92 NSCLC. Besides, the growth was 62.5% with NCI-H522 lung, 101% in the test with A549/ATCC NSCLC, 107% with 786-0 renal and 92% in the test with COLO 205 colon.
Turning to `C/C(=N\NC(=S)N1CCCC1)c1ccccn1`, the growth is 17% with NCI-H23 lung; -7.28% (active) in the test on NCI-H226 lung; 6.18% (active) in the test with NCI-H322M lung; 10% (active) in the test with HOP-62 NSCLC; 1.6% (active) in the test with NCI-H460 lung; 48.5% with HOP-92 NSCLC. The growth with NCI-H522 lung was 5.12% (active); in the test on A549/ATCC NSCLC it was 0.905% (active); with 786-0 renal, 20%; in the test with COLO 205 colon, 5.14% (active).
Take `NC1CCC(Nc2nc(NCc3cc(Cl)ccc3O)c3ncn(C4CCCC4)c3n2)CC1` (stereo not given): the growth in the test with NCI-H23 lung was -49.1% (active); with NCI-H226 lung, -6.72% (active); in the test with NCI-H322M lung, 10.9%; in the test with HOP-62 NSCLC, -18% (active); in the test with NCI-H460 lung, 0.39% (active); in the test on HOP-92 NSCLC, -18.1% (active). In addition, the growth is -50.2% (active) in the test with NCI-H522 lung, -4.99% (active) with A549/ATCC NSCLC, -11.3% (active) in the test with 786-0 renal and -63.1% (active) in the test with COLO 205 colon.
With `CCc1ccc(-c2nnc(COc3ccc(-c4nc5ccccc5[nH]4)cc3OC)o2)cc1`, the growth in the test on NCI-H23 lung is 72.4%; with NCI-H226 lung, 81.4%; in the test with NCI-H322M lung it was 96.9%; in the test with HOP-62 NSCLC it was 83.2%; in the test with NCI-H460 lung, 45.5%; in the test on HOP-92 NSCLC, 79%. For the same compound, the growth in the test on NCI-H522 lung is 91.6%; in the test on A549/ATCC NSCLC it was 60.3%; in the test on 786-0 renal, 22.3%; in the test on COLO 205 colon, 64.4%.
Regarding `O=S(=O)(O)C1(O)CCCCC1`, the growth in the test with NCI-H23 lung was 93.3%; with NCI-H226 lung, 95.4%; with NCI-H322M lung, 89.5%; in the test on HOP-62 NSCLC, 81.8%; in the test on NCI-H460 lung, 48%; with HOP-92 NSCLC, 101%. The growth with NCI-H522 lung is 91.7%; in the test with A549/ATCC NSCLC it was 98.9%; with 786-0 renal, 102%; with COLO 205 colon it was 96.1%.
As for `N#C/C(=C\N1C(=O)/C(=C/c2cccc([N+](=O)[O-])c2)SC1=S)c1nc2ccccc2s1`, the growth was 68.9% with NCI-H23 lung; 77.2% with NCI-H226 lung; 92.9% in the test with NCI-H322M lung; 73.1% in the test on HOP-62 NSCLC; 94.7% in the test on NCI-H460 lung; 8.99% (active) with HOP-92 NSCLC. Besides, the growth was 57.8% with NCI-H522 lung, 70% in the test on A549/ATCC NSCLC, 88.3% in the test with 786-0 renal and 101% in the test on COLO 205 colon.
On to `COc1ccc(C(C)=O)cc1N1C(=O)C2C(C1=O)C1(c3ccccc3)C(=O)C2(c2ccccc2)C(c2ccc(C)cc2)=C1c1ccc(C)cc1` (stereo not given), for which the growth in the test on NCI-H23 lung was 42.8%; with NCI-H226 lung, 32.9%; in the test on NCI-H322M lung, 27.6%; with HOP-62 NSCLC it was 33.4%; in the test with NCI-H460 lung, 4.54% (active); in the test on HOP-92 NSCLC, 49.6%. Further, the growth was 21.2% in the test with NCI-H522 lung, 6.68% (active) in the test on A549/ATCC NSCLC, 22.1% with 786-0 renal and 23.4% with COLO 205 colon.
For the compound `CCCCCN(CCCCC)C(C)C(O)c1ccc2cc(Cl)c3ccccc3c2c1` (stereo not given), the growth with NCI-H23 lung is 84.9%; in the test with NCI-H226 lung, 86.2%; in the test on NCI-H322M lung, 103%; in the test on HOP-62 NSCLC it was 92.1%; in the test on NCI-H460 lung it was 80.5%; with HOP-92 NSCLC, 55.9%. The growth in the test with NCI-H522 lung is 90%; in the test on A549/ATCC NSCLC, 102%; with 786-0 renal it was 98.5%; in the test on COLO 205 colon it was 83.9%.
As to `O=[N+]([O-])c1ccc(S(=O)(=O)OCCCCOS(=O)(=O)c2ccc([N+](=O)[O-])cc2)cc1`, the growth is 102% in the test with NCI-H23 lung; 90.1% with NCI-H226 lung; 112% in the test with NCI-H322M lung; 98.5% in the test on HOP-62 NSCLC; 108% in the test on NCI-H460 lung; 110% in the test with HOP-92 NSCLC. The growth in the test on NCI-H522 lung is 96.8%; in the test on A549/ATCC NSCLC it was 103%; in the test on 786-0 renal, 99%; in the test with COLO 205 colon, 117%.
For `Cc1cc2cc3c(=O)[nH]c(=O)cc-3n(CC(O)C(O)C(O)CO)c2cc1C` (stereo not given), the growth in the test with NCI-H23 lung was 106%; in the test on NCI-H226 lung it was 110%; with NCI-H322M lung it was 119%; in the test on HOP-62 NSCLC, 81.1%; with NCI-H460 lung, 101%; in the test with HOP-92 NSCLC, 111%. For the same compound, the growth in the test with NCI-H522 lung is 96.2%; in the test on A549/ATCC NSCLC it was 97.8%; in the test on 786-0 renal it was 103%; with COLO 205 colon it was 93.1%.
With `COC(=O)C1(C(=O)OC)C2C(=O)C3C(C21)C3(C(=O)OC(C)(C)C)C(=O)OC(C)(C)C` (stereo not given), the growth was 107% in the test with NCI-H23 lung; 89.5% in the test with NCI-H226 lung; 108% in the test with NCI-H322M lung; 99.9% in the test on HOP-62 NSCLC; 113% in the test with NCI-H460 lung; 97.8% with HOP-92 NSCLC. For the same compound, the growth with NCI-H522 lung is 111%; with A549/ATCC NSCLC, 109%; in the test with 786-0 renal it was 102%; with COLO 205 colon it was 115%.
For `Clc1cc(Cl)c(Cl)c(-c2nc(-c3cccnc3)cs2)c1`, the growth in the test with NCI-H23 lung is 94.8%; with NCI-H226 lung, 90.9%; in the test with NCI-H322M lung, 99.2%; in the test on HOP-62 NSCLC, 114%; with NCI-H460 lung, 92.2%; in the test on HOP-92 NSCLC, 79.7%. The growth in the test on NCI-H522 lung was -51% (active); in the test with A549/ATCC NSCLC it was 78.9%; in the test on 786-0 renal, 99.1%; in the test on COLO 205 colon, 57.1%.
As to `COc1cc(-c2cc(-c3cc(OC)c(OC)c(OC)c3)nc3nc(N)[nH]c(=O)c23)ccc1Oc1ccnc2cc(Cl)ccc12`, the growth with NCI-H23 lung was 42.1%; in the test on NCI-H226 lung, 76%; with NCI-H322M lung it was 37.5%; in the test with HOP-62 NSCLC it was 29.8%; with NCI-H460 lung, 13.8%; with HOP-92 NSCLC, 6.33% (active). The growth with NCI-H522 lung was 29.9%; with A549/ATCC NSCLC it was 32.3%; in the test on 786-0 renal, 51.4%; with COLO 205 colon, 105%.
Turning to `COc1ccc(-c2nsc3c2NC(=O)CC3c2cccc(Cl)c2)cc1` (stereo not given), the growth in the test with NCI-H23 lung was 46.9%; in the test on NCI-H226 lung, 75%; in the test on NCI-H322M lung, 36%; in the test with HOP-62 NSCLC, 27.8%; with NCI-H460 lung it was 13.3%; in the test on HOP-92 NSCLC it was -2.09% (active). Also, the growth is -6.59% (active) in the test on NCI-H522 lung, 30.2% in the test on A549/ATCC NSCLC, 46.4% in the test on 786-0 renal and -40.6% (active) in the test with COLO 205 colon.
